Values without a mark were called inactive. Calls of active or inactive are those of the source. No rule for the calls is given here.
Experiment: HDAC Secondary Assay for qHTS Assay for Epigenetic Modulators
Settings: HeLa nuclear extract HDAC activity, fluorogenic substrate, 20 min; at 48 µM; active compounds read low
Text: NIH Molecular Libraries Screening Centers Network [MLSCN] NIH Chemical Genomics Center [NCGC] MLSCN Grant: 1 X01 MH079860-01 Assay Provider: Elisabeth D. Martinez, University of Texas SW Medical Center NCGC Assay Overview: This secondary assay characterizes selected actives identified in the qHTS of the Locus Derepression (LDR) assay (PubChem AID 597). The LDR assay detects the derepression of a GFP reporter that is stably integrated in a region of the genome of murine c127i mammary cells that is presumably silenced. Compounds that cause derepression of the locus to express GFP are identified by enumerating GFP positive cells using a laser-scanning microplate cytometer. Selected LDR actives were assayed for inhibition of histone deacetylase (HDAC) activity in HeLa nuclear extracts using a HDAC fluorometric kit (AK-500, Biomol International LP). This assay uses a substrate containing an acetylated lysine side chain that is deacetylated by HDAC enzymatic activity to generate a fluorophore.
NCGC Assay Protocol Summary HeLa nuclear extracts and acetylated profluorescent substrate were incubated with vehicle, 0.5 uM TSA, or 48 uM indicated LDR compound for 20 min at ambient temperature and fluorescence was measured. Background-subtracted activity was expressed as a percent of uninhibited extract. Tests were performed in 25 uL volume in 384-well black plates using the HDAC assay kit AK-500 (Biomol International LP). For further details, see R.L. Johnson, W. Huang, A. Jadhav, C.P. Austin, J. Inglese, E.D. Martinez, A Quantitative High-Throughput Screen Identifies Potential Epigenetic Modulators of Gene Expression, Analytical Biochemistry (2007), doi: 10.1016/j.ab.2007.12.028

With `CC(/C=C/C(=O)NO)=C\[C@@H](C)C(=O)c1ccc(N(C)C)cc1` as the compound, how does the remaining HDAC activity read?
The remaining HDAC activity was 1% (active).

With `CCN(CC)c1ccc2cc(-c3nc4ccccc4[nH]3)c(=O)oc2c1` as the compound, how does the remaining HDAC activity read?
Its remaining HDAC activity is 112%.

With `O=Nc1ccc(O)c2ncccc12` as the compound, how does the remaining HDAC activity read?
The remaining HDAC activity was 84%.

With `CC(C)C(=O)NC(c1ccco1)c1cc([N+](=O)[O-])c2cccnc2c1O` (stereo not drawn) as the compound, how does the remaining HDAC activity read?
The remaining HDAC activity was 112%.

For `CCN1CSC(=S)N(CC)C1`, which remaining HDAC activity is on record?
The remaining HDAC activity was 103%.

For `CN(C)C(=O)CSc1cccc2cccnc12`, which remaining HDAC activity is on record?
Its remaining HDAC activity is 111%.

With `O=C(CSc1cccc2cccnc12)NCc1ccccc1` as the compound, how does the remaining HDAC activity read?
The remaining HDAC activity was 96%.

With `COc1ccc(C(NC(=O)C(C)C)c2ccc3cccnc3c2O)cc1` (stereo not drawn) as the compound, how does the remaining HDAC activity read?
Its remaining HDAC activity is 106%.

With `O=C(CSc1cccc2cccnc12)N1CCCC1` as the compound, how does the remaining HDAC activity read?
The remaining HDAC activity was 120%.

Which remaining HDAC activity does the source give for `CC(C)C(=O)NC(c1ccco1)c1ccc2cccnc2c1O` (stereo not drawn) here?
Its remaining HDAC activity is 108%.

Which remaining HDAC activity does the source give for `CN1CCN(Cc2cc(Cl)c3cccnc3c2O)CC1` here?
Its remaining HDAC activity is 109%.

With `CC(C)C(=O)NC(c1ccc(N(C)C)cc1)c1ccc2cccnc2c1O` (stereo not drawn) as the compound, how does the remaining HDAC activity read?
Its remaining HDAC activity is 99%.

Which remaining HDAC activity does the source give for `CN1C(=S)SC(c2ccccc2)N(C)C1c1ccccc1` (stereo not drawn) here?
The remaining HDAC activity was 107%.
